D3 antag: antagonists of human D3 dopamine receptor. D3R cells, DiscoveRx beta-arrestin luminescence, antagonist mode; stronger effect = lower value. max response, negative = inhibition, %. 360,000 compounds, 2.5% hits; in the data active means max response below about -50%; inconclusive means no clear call, values can overlap the other calls; further: on the % scale 0 is the no-effect control and ±100 the full control effect
Target sequence (P35462 whole entry, looked up): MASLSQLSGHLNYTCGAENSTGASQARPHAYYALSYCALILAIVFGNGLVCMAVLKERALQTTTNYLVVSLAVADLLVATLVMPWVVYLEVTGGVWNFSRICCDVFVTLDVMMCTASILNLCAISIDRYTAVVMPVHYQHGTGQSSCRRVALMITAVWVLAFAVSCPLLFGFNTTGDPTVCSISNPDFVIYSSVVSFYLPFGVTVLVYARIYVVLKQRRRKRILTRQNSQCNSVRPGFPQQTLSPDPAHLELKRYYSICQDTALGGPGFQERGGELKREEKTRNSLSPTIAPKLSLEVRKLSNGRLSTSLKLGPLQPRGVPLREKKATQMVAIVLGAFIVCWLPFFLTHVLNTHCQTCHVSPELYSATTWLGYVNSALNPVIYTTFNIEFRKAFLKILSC
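Cells expressing the human receptor were seeded at 1500 cells/well, incubated overnight at 37 degrees C in 5% CO2, then exposed to library compounds with dopamine controls for 90 minutes at 37 degrees C before luminescent detection.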
D1 antag: blocks dopamine activation of the human D1 receptor. activity change, negative = inhibition, % at 10 µM. AID 504652. HEK293 TREx D1 cells, calcium flux, dopamine EC80; stronger effect = lower value. 360,000 compounds, 3.2% hits; in the data active means activity change below about -30%; further: on the % scale 0 is the no-effect control and ±100 the full control effect
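Using tetracycline-induced force-coupled D1 Hek293 cells and a calcium dye, signals were followed for 180 s after compound, then for 180 s after EC80 dopamine, to detect inhibitors.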
DRD3 agonist: D3 dopamine receptor (human) agonism; max activation, %; 410,000 compounds, 0.58% hits; D3R DiscoveRx beta-arrestin cells, luminescence, 90 min; in the data active means max activation above about 30%; further: 0% is about no effect
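Agonist mode: compounds and dopamine controls were applied to plated cells for 90 min at 37 degrees C after an overnight attachment at 1500 cells/well. Luminescent read-out followed 30 - 60 minutes at room temperature with DiscoveRx detection reagent.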
D1 potentiator: human D1 dopamine receptor positive modulation | HEK293 TREx D1 cells, calcium flux, dopamine EC20 potentiation | AID 504651 | potentiation, % at 10 µM | P21728 | 360,000 compounds, 0.036% hits; in the data active means potentiation above about 30%; further: 0% is about no effect
D1 ag: agonists of human D1 dopamine receptor; HEK293 T-REx D1 cells, calcium flux, agonist mode; activation, % at 2 µM; P21728; 360,000 compounds, 1% hits; AID 504660; in the data active means activation above about 30%; further: 0% is about no effect
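Agonism was scored from calcium flux recorded over 180 s (1 read/s) after pintool compound addition, following a 10-cycle baseline. Cells were inducible force-coupled HEK293 TREx D1, plated overnight at 30 C and loaded with no-wash calcium dye.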
An asterisk follows results filed as active; ? = inconclusive; / = no result shown; ! = not active in a repeat. Sampled rows, rich in hits. Any-hit rate of the full collection: about 6%.

SMILES	D3 antag	D1 antag	DRD3 agonist	D1 potentiator	D1 ag
COCCNC(=O)Cn1cnc([N+](=O)[O-])n1	-71*	14	-5	-10	3
Cc1ccc(CNc2oc(-c3ccc(COc4ccc(Cl)cc4)o3)nc2C#N)cc1	/	2	5	1	0
Clc1ccc(-n2ncc3c(NCc4ccco4)ncnc32)cc1	-1	-44*	-4	-3	1
N=c1c2ccccc2nc2n1CCCCCCCCCCC2	2	/	17	/	/
Cc1ccc(S(=O)(=O)NC(=O)C2CCCCC2)cc1	-12	-36*	0	5	3
COC(=O)c1ccc(NC(=O)CSc2nc(=O)n(Cc3ccco3)c3c2CCC3)cc1	/	/	-2	-4	4
Cc1ccc2nc3n(c2c1)CCCN3	-59*	6	0	-3	1
O=C(CCc1nnc2n(Cc3ccc(Cl)cc3)c(=O)c3ccccc3n12)NCCN1CCCC1	0	0	-11	-3	2
Cc1ccnc(SCC(=O)Nc2sc3c(c2C#N)CCCC3)n1	32	-33*	6	-7	16
CN(C)c1ccc(-n2cc3c(=O)n(C)c(=O)n(C)c3c2)cc1	38	2	2	-5	1
c1ccc(Cn2c(Cn3c(-c4cnccn4)nc4ccccc43)nc3ccccc32)cc1	-22	/	-4	/	/
COC(=O)c1ccc(NC(=O)CN2CCN(S(=O)(=O)c3cc(Cl)ccc3OC)CC2)cc1	3	2	10	-6	38*
COc1ccc(N2CCN(CCCNC(=O)c3ccc(CS(=O)(=O)c4ccc(OC)cc4)o3)CC2)cc1	-11	-18	18	-3	5
CCN1CCN(C(=O)C2CCN(C(=O)c3cc4sccc4n3CC)CC2)CC1	0	0	-7	3	4
O=C(C1CCN(S(=O)(=O)c2cccnc2)CC1)N1CCN(c2cccc(Cl)c2)CC1	-12	-83*	18	-1	11
COc1ccc(C(=O)N2CCN(CCc3ccccn3)CC2)cc1	-10	-46*!	-14	6	50*!
COc1ccc(-c2noc(CCC(=O)N3CCN(c4ccccc4OC)CC3)n2)cc1	67	/	15	/	/
C/C(=N/OCC(=O)Nc1ccccc1)c1cccs1	-8	-3	8	11	31*
O=S(=O)(c1ccc2nc(SCc3cccc(Cl)c3)[nH]c2c1)N1CCOCC1	0	-5	1	-4	3
O=C(OCn1nnc2ccccc2c1=O)c1ccco1	-21	5	-1	7	-1
Clc1ccc(OCc2nnc(SCc3nnc(-c4ccccc4)o3)o2)c(Cl)c1	25	-18	1	-2	35*
COc1ccc(NC(=O)CSc2nc3[nH]c(=O)cc(O)c3s2)c(OC)c1	-30	-8	-8	-3	2
O=C1c2ccccc2N2C(=O)c3ccccc3C2N1Cc1ccco1 (stereo not drawn)	-4	-50*	-2	-3	0
Cc1ccc(S(=O)(=O)N2CCC(=O)N(CCOC(=O)Nc3cccc(Cl)c3)CC2)cc1	23	-31*	2	-5	3
CCn1c(CN2CCC(C)CC2)nc2cc(S(=O)(=O)N3CCCCC3)ccc21	-83*	/	-3	/	/
SMILES	D3 antag	D1 antag	DRD3 agonist	D1 potentiator	D1 ag
Cc1ccc(S(=O)(=O)Nc2nc3ccccc3nc2Nc2cccc(S(=O)(=O)N3CCCC3)c2)cc1	46	-39*	32*	-8	7
COc1cccc(-c2nc3ccc(C(=O)NC(C)Cc4cccnc4)cc3o2)c1 (stereo not drawn)	45	24	10	-7	-2
Cc1ccc(C2c3[nH]c4ccccc4c3C[C@H]3C(=O)N(c4ccccc4C(=O)NCCCN4CCOCC4)C(=O)N23)cc1 (stereo partly drawn)	0	-3	-4	2	3
COc1ccc(C(=O)NC(=S)Nc2cccc(NC(=O)c3ccco3)c2)cc1[N+](=O)[O-]	18	-2	7	-10	1
COc1ccc(Cl)cc1-c1nc(SCC(=O)NCC2CCCO2)n[nH]1 (stereo not drawn)	-23	-4	-15	0	4
COc1cccc(C2CC(=O)Nc3c2c(=O)nc2c(C)cccn32)c1OC (stereo not drawn)	/	2	10	2	6
CSCC[C@H](NC(=O)N1CCn2c1nc1ccccc12)C(=O)NCC1CCCO1 (stereo partly drawn)	-3	-2	-4	4	3
